High-throughput results deposited in PubChem BioAssay by several laboratories.
Compounds with a hit are over-represented: about 1.8% of the library has one in this group of screens.
Ba/F3 V617F tox: reduce viability of Ba/F3 cells dependent on JAK2V617F | AID 1446 | inhibition, % at 5.6 µM | 220,000 tested, 1.1% active | Ba/F3 EpoR-JAK2V617F viability, ATP luminescence;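 active = inhibition above the campaign mean plus 3 SD over all tested compounds, cut at about 24% in these data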;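 also: cytokine-independent growth of Ba/F3 cells driven by EpoR plus mutant JAK2; 0% = DMSO-treated cells and 100% = JAK inhibitor I control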
BaF3 parental: counter-screen for JAK2V617F inhibitors: parental Ba/F3 viability inhibitors; CellTiter-Glo ATP luminescence; inhibition, % at 5.6 µM; 220,000 tested, 1.1% active;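 active = inhibition above a per-campaign cutoff, the mean inhibition of all tested compounds plus 3 SD, cut at about 27% in these data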;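 also: 0% = DMSO wells and 100% = JAK Inhibitor I control wells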
KLF5 inh: kruppel-like factor 5 inhibition; DLD-1 KLF5 promoter-luciferase reporter, luminescence; 290,000 tested, 0.23% active; inhibition, % at 5 µM;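 active = inhibition above a per-plate limit of that plate's mean compound inhibition plus 3 SD, cut at about 60% in these data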;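 also: 0% = DMSO wells and 100% = LY294002 at 200 µM; higher means less KLF5 promoter-driven luciferase light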
APP transl inh: APP translation inhibition | inhibition, % at 2 µM | 190,000 tested, 0.82% active | AID 1285 | SH-SY5Y APP 5'UTR-luciferase reporter, luminescence;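 active = inhibition above a set limit, derived from the sample mean plus 3 SD, cut at about 45% in these data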
IEC-6 cytotox: counter-screen for KLF5 inhibitors: cytotoxicity in IEC-6 cells; IEC-6 cytotoxicity, luminescence viability; inhibition, % at 5 µM; 290,000 tested, 0.78% active; in the data active = inhibition above about 22%;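 also: 0% = plate median of test compound wells and 100% = cytotoxic reference compound wells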
* hit, by the source's call; / = no result given.

SMILES | Ba/F3 V617F tox | BaF3 parental | KLF5 inh | APP transl inh | IEC-6 cytotox
Cn1cc([N+](=O)[O-])c(C(=O)Nc2ccc(C(=O)N3CCCCC3)cc2)n1 | 5.6 | 13.7 | -7.6 | 20.9 | -0.1
CCOc1ccc(C(=O)N2CCc3ccccc32)cc1OCC | / | / | -38.3 | / | -3.1
COc1cccc(N/C(C)=C/C(=O)c2ccc(Br)cc2)c1 | -2.1 | 2.0 | 7.8 | -55.6 | -0.8
CCCCN1CNC(=S)N(c2ccc(C(=O)OCC)cc2)C1 | 0.9 | 3.2 | 22.2 | 3.8 | -3.3
Cc1ccc2c(C)nc(NC3=NCN(C(C)C)CN3)nc2c1 | 9.6 | 30.7* | -31.0 | -3.0 | -0.3
COc1ccc(S(=O)(=O)NCc2cccnc2)c2ccccc12 | / | / | 1.2 | / | -0.8
O=C(N/N=C/c1ccsc1)c1cc(-c2ccncc2)nc2ccccc12 | 1.7 | 1.1 | -6.1 | 59.8* | 7.7
COc1ccc(/C=C2\CCOC2=O)cc1 | -3.9 | 3.3 | -25.2 | -10.8 | 4.4
O=C(O)c1cccnc1Br | 1.8 | 6.5 | -39.0 | -21.3 | -6.5
COc1ccc(C(=O)N2CCc3cc4c(cc3C2C)OCCCO4)cc1 (stereo not drawn) | / | / | 10.8 | / | 13.1
Cc1ccc(C(=O)O/N=C(\N)c2ccccn2)cc1 | / | / | 38.0 | / | 5.7
COc1ccc(-c2cn(-c3ccccc3)c3[n+]2CCS3)cc1 | 75.7* | 66.6* | -12.9 | 4.7 | 10.3
CCCC(=O)NC(c1cccs1)c1cc(Cl)c2cccnc2c1O (stereo not drawn) | -1.6 | -2.2 | -13.1 | 43.5 | -0.8
O=C(Nc1nccs1)[C@@H]1CCCN1C(=O)c1cccs1 | -1.6 | 104.1* | -4.0 | -7.5 | -4.9
Cc1ccc(/C=C/C(=O)c2cc(Br)ccc2OC(=O)c2ccco2)cc1 | -4.5 | 1.2 | -35.9 | 50.6* | -4.0
CC(=O)c1c(COC(=O)c2ccc(F)cc2)nc2ccccc2[n+]1[O-] | 3.0 | -8.5 | -3.9 | / | -1.7
COc1ccc(C(=O)Nc2cc(OC)cc(OC)c2)cc1 | 4.0 | 68.8* | -84.2 | -125.0 | 8.9
COc1ccc(/C=N/Nc2ncnc(Cl)c2N)cc1OC | 2.3 | 4.3 | -35.9 | -12.5 | 0.8
c1cncc(CSc2ccc(-c3cccs3)nn2)c1 | 5.8 | 46.0* | -59.3 | -50.4 | 11.3
Cc1ccc(NC(=O)CSc2nc3ccccc3nc2N2CCCC2)cc1 | / | / | -39.3 | / | 17.6
C=CCNC(=S)/N=c1/ccccn1CC | 15.0 | 28.8* | 8.8 | / | -6.5
CC(C)(C)C(=O)NC(=S)Nc1ccccc1C(=O)Nc1ccccc1 | -2.1 | 95.3* | -21.5 | 17.4 | 0.8
Cc1c(C(=O)NCC2CCCO2)oc2ccc(S(=O)(=O)N3CCCC3)cc12 (stereo not drawn) | 2.1 | 5.6 | 11.6 | 7.0 | 0.0
Cc1ccc(-c2c[n+](CC(=O)OCc3ccccc3)c3n2CCC3)cc1 | 0.4 | 4.3 | -22.0 | -22.7 | -3.1
CCCCCCCNC1=CC(=O)CC(c2ccco2)C1 (stereo not drawn) | 29.2* | 37.9* | 3.6 | -18.9 | 4.9
SMILES | Ba/F3 V617F tox | BaF3 parental | KLF5 inh | APP transl inh | IEC-6 cytotox
O=C(C[n+]1cc(-c2ccccc2)n2c1CCCCC2)c1ccc(Br)cc1 | 61.0* | 72.6* | -1.8 | 6.9 | -1.4
O=C(c1ccc(F)cc1)N1CCCC(C(=O)N2CCc3ccccc3C2)C1 (stereo not drawn) | -1.2 | -5.0 | -6.1 | / | -6.7
Cc1ccc(-c2c[n+](Cc3ccc(Cl)c(Cl)c3)c3n2CCC3)cc1 | 78.4* | 72.7* | -14.0 | -9.2 | -0.1
COc1ccc2nc(SCC(=O)N3CC(=O)Nc4ccccc43)c(C#N)cc2c1 | -0.2 | 3.4 | -16.9 | 59.5* | 2.1
Cc1cc(C(=O)N/N=C/c2ccc(N(C)C)cc2)c2ccccc2n1 | 8.2 | 9.0 | 22.0 | 46.1* | 21.6
Cc1nc(-c2cc(-c3nc(-c4ccc(C(F)(F)F)cc4)no3)no2)cs1 | -0.9 | 61.1* | -4.4 | / | 1.3
CCCCCCC(=O)c1c(C)[nH]c(C(=O)OCC)c1C | 0.4 | 41.1* | -37.8 | -18.1 | 8.0
Cc1cc(S(=O)(=O)N2CCN(c3ccccc3F)CC2)ccc1-n1cnnn1 | / | / | -15.8 | / | 0.9
C/C(=C\C(=O)c1ccc(Br)cc1)Nc1ccc(Cl)cc1 | 1.8 | 92.5* | -9.4 | -29.4 | 6.6
CC(/C=N\Nc1nnc2c(n1)[nH]c1c(C)cccc12)=C\c1ccco1 | 1.2 | 2.7 | -45.7 | 8.1 | -0.9
Cc1cccc2nc(COc3ccc(-c4ccccc4)cc3)cn12 | 43.6* | 37.8* | -27.0 | -38.7 | 1.6
Cc1ccc(C(=O)NNC(=O)CSc2nnc(C(C)C)n2C)cc1 | / | / | -21.9 | / | 1.0
CC(C)c1cc(C(=O)Nc2cc(Br)ccc2O)no1 | 27.3* | 29.1* | -109.6 | -37.9 | -3.8
O=C(N/N=C/c1ccc2c(c1)OCO2)c1cc(-c2ccncc2)nc2ccccc12 | 0.8 | 5.5 | -3.6 | 67.1* | -4.1
CC1=C(C(=O)Nc2cccc(F)c2)C(c2ccsc2)C2=C(CC(C)(C)CC2=O)N1 (stereo not drawn) | 81.2* | 49.2* | 27.8 | 60.1* | 66.7*
Cc1cc(C)n2nc(SCC(=O)NC3CCCCC3)nc2n1 | / | / | -26.1 | / | -2.4
CCc1nc(C)cn1S(=O)(=O)c1ccc([N+](=O)[O-])cc1 | -1.5 | 3.8 | -28.8 | -0.2 | 1.0
Cn1cc([N+](=O)[O-])c(C(=O)Nc2cc(Oc3cccnc3)cc([N+](=O)[O-])c2)n1 | 65.8* | 50.7* | 1.2 | 96.5* | 24.0*
Cc1ccc(-c2nc(NC(=O)c3nn(C)cc3[N+](=O)[O-])sc2C)cc1C | 91.9* | 85.2* | 37.5 | 95.8* | 15.3
COc1ccc(CCN(C)c2ncnc3sccc23)cc1OC | 4.7 | 0.6 | -13.7 | 1.9 | -0.8
CC(=O)N(Cc1ccc(F)cc1)c1cccc(C)c1C | 0.1 | 7.3 | -9.5 | -3.2 | 5.5
CCOC(=O)c1c(NC(=O)C[n+]2ccc(N(C)C)cc2)sc(C)c1C | 29.3* | 35.0* | -6.8 | -15.3 | 7.5
Cc1ccc(C(=O)Nc2ccc3ccccc3c2)cc1 | / | / | 71.6* | / | 0.2
COc1ccc(-c2n(Cc3ccccc3)c3ccccc3[n+]2Cc2ccccc2)cc1 | 96.0* | 74.5* | 8.8 | -13.3 | 11.3
C/C(=N\NC(=O)c1ccc(Cl)c(Cl)c1)c1ccc(Br)s1 | -3.1 | 3.7 | 20.7 | 51.6* | -7.6
SMILES | Ba/F3 V617F tox | BaF3 parental | KLF5 inh | APP transl inh | IEC-6 cytotox
Cc1cc(C)c(NS(=O)(=O)c2cccc3cccnc23)c(C)c1 | -0.7 | -2.4 | -25.2 | 12.3 | -0.8
Cc1ccc(C(=O)C[n+]2cc(-c3ccc(C)cc3)n3c2CCCCC3)cc1 | 102.1* | 88.9* | 3.1 | -3.7 | 19.6
NC(=O)CN1C(=O)C(=O)N(Cc2ccccc2)C1=O | / | / | -30.4 | / | -0.7
OC1(c2ccc(Cl)cc2)CN(c2ccccc2)C2=[N+]1CCS2 (stereo not drawn) | 2.3 | 2.5 | -19.6 | -10.5 | 1.7
CCOC(=O)C1(Cc2ccccc2C)CCCN(C(=O)c2ccc(OC)o2)C1 (stereo not drawn) | / | / | -5.1 | / | 1.4
C=CC[n+]1ccc(/C=C2\C=Cc3cc(C)ccc3N2CC)c2ccccc21 | 99.8* | 84.6* | 3.5 | 27.3 | 38.9*
CCCc1n(CC)c2ccccc2[n+]1CC(O)COC1CCCCC1 (stereo not drawn) | 32.9* | 49.9* | 20.8 | 4.1 | 2.1
